# CtBP-E1A blk: qHTS Assay for Inhibitors of the CtBP/E1A Interaction; CtBP / adenovirus E1A interaction (AlphaScreen); AlphaScreen GST-E1A/His-CtBP binding, 1536-well; hits give low values; activity change, % (no concentration beside the values); hit rate 0.49% among 340,000; in the data active means activity change below about -65%; inconclusive means mostly about -30% to -63%; further: on the % scale 0 is the no-effect control and ±100 the full control effect
#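 Protein mix (5X: 125 nM each GST-E1A, His-CtBP) was incubated with pinned compound 2 h at 37 deg C in dark, in 50 mM Tris pH 8.0 buffer with 300 mM NaCl. Glutathione donor and nickel acceptor beads followed; AlphaScreen signal read after 1 h.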
# HP1b binding inh: HTS for Inhibitors of HP1-beta Chromodomain Interactions with Methylated Histone Tails; Chromobox protein homolog 1 (Homo sapiens), P83916; AlphaScreen HP1-beta / biotin-H3K9me3 peptide binding; hit rate 0.56% among 390,000; Potency, µM (titrated, usually from 114 µM), inactives show top-dose activity change, negative = inhibition, actives largely listed as inhibitors; further: potency means the concentration at half of the fitted maximal effect; nearly all actives have a fitted effect of over 70% in size
#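 AlphaScreen: HP1-beta (50 nM) preformed 30 min with biotin-H3(1-18)K9me3 peptide (50 nM) in PBS pH 7.4, 0.01% Tween-20. Compound added for 30 min at RT, then streptavidin donor/nickel chelate acceptor beads (10 ug/mL) for 30 min.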
# BAZ2B inh: qHTS Assay for Inhibitors of BAZ2B | Bromodomain adjacent to zinc finger domain protein 2B (Homo sapiens), Q9UIF8 | AlphaScreen BAZ2B-H3K14Ac peptide displacement | Potency, µM (highest dose often 114 µM), inactives show at the highest dose activity change, negative = inhibition, actives largely listed as inhibitors | hit rate 4.4% among 360,000 | AID 504333, 2011; further: potency means the concentration at half of the fitted maximal effect; on the % scale 0 is the no-effect control and ±100 the full control effect; nearly all actives have a fitted effect of over 60% in size
# Target sequence (Q9UIF8 whole entry, looked up, the tested form may be a part): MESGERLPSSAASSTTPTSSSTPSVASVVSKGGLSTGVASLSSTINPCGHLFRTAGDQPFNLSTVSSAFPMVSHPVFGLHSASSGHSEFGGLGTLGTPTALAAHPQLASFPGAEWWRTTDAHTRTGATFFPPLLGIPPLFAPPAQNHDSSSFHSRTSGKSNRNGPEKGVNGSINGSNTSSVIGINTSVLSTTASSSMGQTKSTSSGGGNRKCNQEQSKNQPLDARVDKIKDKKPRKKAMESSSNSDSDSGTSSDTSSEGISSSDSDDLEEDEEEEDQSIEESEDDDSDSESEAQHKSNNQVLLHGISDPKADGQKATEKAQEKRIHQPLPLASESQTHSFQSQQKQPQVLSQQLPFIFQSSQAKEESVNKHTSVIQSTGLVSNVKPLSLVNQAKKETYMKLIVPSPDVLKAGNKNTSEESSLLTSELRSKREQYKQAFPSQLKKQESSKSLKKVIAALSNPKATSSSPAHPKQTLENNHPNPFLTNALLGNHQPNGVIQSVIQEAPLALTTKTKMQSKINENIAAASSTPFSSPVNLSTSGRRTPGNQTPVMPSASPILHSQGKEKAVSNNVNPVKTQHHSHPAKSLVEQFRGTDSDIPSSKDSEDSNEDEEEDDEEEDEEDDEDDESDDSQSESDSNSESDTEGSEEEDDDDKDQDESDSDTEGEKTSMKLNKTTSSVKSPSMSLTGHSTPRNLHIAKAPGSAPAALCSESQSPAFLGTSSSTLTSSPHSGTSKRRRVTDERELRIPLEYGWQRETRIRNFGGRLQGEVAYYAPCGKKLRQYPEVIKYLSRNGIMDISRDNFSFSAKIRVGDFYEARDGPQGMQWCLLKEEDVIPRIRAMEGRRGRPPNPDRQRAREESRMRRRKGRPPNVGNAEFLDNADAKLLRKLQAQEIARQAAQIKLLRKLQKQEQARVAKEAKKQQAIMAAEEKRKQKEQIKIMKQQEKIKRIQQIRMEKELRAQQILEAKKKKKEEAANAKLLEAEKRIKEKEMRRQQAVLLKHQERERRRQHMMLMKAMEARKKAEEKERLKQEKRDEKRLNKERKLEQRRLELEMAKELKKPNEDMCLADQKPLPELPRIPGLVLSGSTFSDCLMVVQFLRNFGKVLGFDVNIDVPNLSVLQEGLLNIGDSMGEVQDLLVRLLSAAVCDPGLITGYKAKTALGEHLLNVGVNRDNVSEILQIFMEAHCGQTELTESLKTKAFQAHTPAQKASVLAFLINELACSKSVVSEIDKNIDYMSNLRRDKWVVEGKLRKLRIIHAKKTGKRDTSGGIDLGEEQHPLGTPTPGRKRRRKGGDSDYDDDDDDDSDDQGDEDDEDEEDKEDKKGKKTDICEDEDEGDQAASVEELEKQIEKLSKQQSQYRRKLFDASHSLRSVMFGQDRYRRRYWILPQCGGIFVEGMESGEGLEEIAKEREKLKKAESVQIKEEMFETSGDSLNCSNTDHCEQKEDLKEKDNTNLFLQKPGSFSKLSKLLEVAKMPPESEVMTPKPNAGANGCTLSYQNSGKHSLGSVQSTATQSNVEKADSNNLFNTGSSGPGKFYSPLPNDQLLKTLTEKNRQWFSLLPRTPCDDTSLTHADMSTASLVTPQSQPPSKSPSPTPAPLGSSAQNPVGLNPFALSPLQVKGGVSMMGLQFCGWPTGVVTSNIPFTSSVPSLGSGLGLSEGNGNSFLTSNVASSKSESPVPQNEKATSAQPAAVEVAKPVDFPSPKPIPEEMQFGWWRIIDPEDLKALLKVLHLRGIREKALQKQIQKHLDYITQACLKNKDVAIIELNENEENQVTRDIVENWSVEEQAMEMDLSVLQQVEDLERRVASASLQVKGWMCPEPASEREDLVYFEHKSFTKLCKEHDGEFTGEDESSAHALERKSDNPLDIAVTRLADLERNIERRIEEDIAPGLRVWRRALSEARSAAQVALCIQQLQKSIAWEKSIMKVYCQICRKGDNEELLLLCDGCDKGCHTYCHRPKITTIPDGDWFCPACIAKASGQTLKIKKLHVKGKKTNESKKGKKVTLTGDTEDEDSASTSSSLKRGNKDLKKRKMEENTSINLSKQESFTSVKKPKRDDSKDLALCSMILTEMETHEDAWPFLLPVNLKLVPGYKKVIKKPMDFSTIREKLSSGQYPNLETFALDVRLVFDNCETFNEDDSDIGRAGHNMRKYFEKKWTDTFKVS
#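 Multi-concentration screen (max 110 uM) measuring displacement of acetylated histone H3 peptide from BAZ2B by AlphaScreen, using 50 nM protein, 50 nM peptide and 10 ug/mL streptavidin donor plus Ni-chelate acceptor beads.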
# Six1-Eya2 blk: qHTS Assay for Inhibitors of the Six1/Eya2 Interaction; AlphaScreen GST-Six1/His-Eya2 binding, biochemical; hits give low values; hit rate 0.56% among 360,000; activity change, % (concentration not given with the values); in the data active means activity change below about -65%; inconclusive means mostly about -30% to -63%; further: on the % scale 0 is the no-effect control and ±100 the full control effect
#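 AlphaScreen with GST-Six1 and His-Eya2 (5X mix: 250 nM and 500 nM), glutathione donor and nickel acceptor beads; buffer 50 mM Tris pH 8.0, 300 mM NaCl, 1 mM TCEP; 1 h at 37 C in the dark.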
# G9a block: qHTS Assay for Inhibitors of Histone Lysine Methyltransferase G9a | hit rate 8.8% among 350,000 | Histone-lysine N-methyltransferase EHMT2 (Homo sapiens), Q96KQ7 | G9a H3K9 monomethylation, AlphaScreen, 2 h | Potency, µM (series often up to 102 µM), without a hit: at the top dose activity, negative = inhibition, actives largely listed as inhibitors; further: potency means the concentration at half of the fitted maximal effect; on the % scale 0 is the no-effect control and ±100 the full control effect; nearly all actives have a fitted effect of over 75% in size
#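 Readings reflect AlphaScreen signal from monomethyl-H3K9 antibody detection. HMT at 20 nM; substrate b-H3K9 500 nM; cofactor SAM 20 uM; 2 h RT reaction; compounds tested as titrations in qHTS with 15 min preincubation.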
# JMJD2A Tudor inh: qHTS Assay for Inhibitors of JMJD2A-Tudor Domain | AID 504339, 2011 | Potency, µM (titrated, usually from 114 µM), without a hit: top-dose activity change, negative = inhibition, most hits filed as inhibitors | hit rate 4.4% among 390,000 | Lysine-specific demethylase 4A (Homo sapiens), O75164 | AlphaScreen JMJD2A-Tudor / H3K4me3 peptide binding; further: potency means the concentration at half of the fitted maximal effect; on the % scale 0 is the no-effect control and ±100 the full control effect; nearly all actives have a fitted effect of over 50% in size
# The depositor's hits bear a star; ? = inconclusive; nt = no result given; [ ] = remark or other dose. Hits are enriched below; roughly 10% of the tested compounds scored in any of these assays. Unless noted, the call rests on the fitted dose curve; in most records, active means well fitted inhibition curve with a large enough effect; inconclusive means small, poorly fitted or top-dose-only effect; inactive means no such curve, though single readings can be large or run the other way.
SMILES,CtBP-E1A blk,HP1b binding inh,BAZ2B inh,Six1-Eya2 blk,G9a block,JMJD2A Tudor inh
Cc1nc2ccc(N=NN(C)C)cc2[nH]1,?,16µM*,-21%,-21,nt,-23%
COC(=O)C1=C2c3[nH]c4ccccc4c3CCN2C(=O)CC1,6,20%,nt,5,nt,-21%
O=C(CC1C[C@H](C(=O)N2CCOCC2)[C@@]2(CCC3CCCC3)c3[nH]c4ccccc4c3CCN2C1=O)NCC12CC3CC(CC(C3)C1)C2 (stereo not given in full),7,20%,nt,-5,nt,-33%
CCN(CC)c1ccc(NC(=O)COC(=O)CSc2ccc(Br)cc2C)cc1,2,16µM*,10µM*,?,8.9µM*,18µM*
CCC(C(=O)Nc1ccc(N2CCOCC2)c(S(=O)(=O)Nc2ccccc2OC)c1)c1ccccc1 (stereo not given),1,11%,nt,-15,nt,-21%
Cc1ccc(C)c(NC(=S)NNc2ccc(F)cc2F)c1,16,?,20µM*,-3,45µM*,32µM*
COc1ccc(NS(=O)(=O)c2ccc3nc(COc4ccc5ccccc5c4)[nH]c3c2)cc1,-14,10%,62%,-18,?,?
O=c1[nH]c2ccc(NCc3ccccc3OCc3ccc(Cl)cc3)cc2[nH]1,?,?,22µM*,?,25µM*,28µM*
Cc1cc(C)n2cc(CSc3nc4ccccc4[nH]3)nc2n1,2,35%,-8%,-13,20µM*,-4%
CC(=O)c1ccc(NC(=O)c2sc(-n3nc(C)c(CCC(C)C)c3C)nc2C)cc1,nt,44%,-4%,nt,-4%[59 µM],-19%
CCCCN1CCCc2cc(CN(CCCN3CCOCC3)C(=O)Nc3ccc(CC)cc3)ccc21,nt,-13%,?,nt,8.9µM*,7.9µM*
COC(=O)C(C(=O)OC)C(c1ccccc1)C(C(=O)c1ccccc1)[N+](=O)[O-] (stereo not given),2,27%,-13%,8,50µM*,-20%
Cc1ccc(OCCCCN2CCCCC2)c(C)c1,-8,36%,0%,0,-11%,-9%
O=C1C(=O)N(CCOCCO)C(c2ccccn2)/C1=C(\O)c1ccccc1 (stereo not given),7,14%,?,1,18µM*,?
COc1cccc(-c2cc(C(=O)Nc3cc(OC)c(OC)c(OC)c3)on2)c1,nt,1%,-34%,nt,-40%[59 µM],?
COCCn1c(=O)c(CCc2ccccc2)nc2cnc(Oc3ccccc3)nc21,nt,nt,nt,nt,8%[0.501 µM],nt
O=C(COC(=O)c1ccc(O)cc1)Nc1ccc(N2CCCCC2)cc1,-6,-19%,?,-26,45µM*,?
COc1ccc(-n2cc(-c3ccccc3)c3c(NCCCN4CCOCC4)ncnc32)cc1,-7,?,?,-10,50µM*,?
CCCCCCSC1=C(C#N)C(=O)NC2(CCCCC2)S1,22,?,?,4,13µM*,56µM*
O=C(O)c1ccc(Cl)c(NC(=S)NC(=O)c2cccc(COc3ccccc3)c2)c1,0,?,50µM*,-12,-1%,?
CN1CCN(C(=O)CCCN2C(=O)/C(=C/c3cccc(Br)c3)SC2=S)CC1,-4,40µM*,45µM*,-13,40µM*,35µM*
COc1cc(C2Oc3ccccc3C=C2[N+](=O)[O-])cc(OC)c1OC (stereo not given),nt,-20%,35µM*,-4,nt,56µM*
Cc1cc([N+](=O)[O-])nn1Cc1ccc(C(=O)N/N=C/c2ccc(O)cc2O)cc1,?,13%,5%,-89*,13%[59 µM],?
COc1ccc(CN2CCN(C(=O)c3ccccc3F)CC2)c(OC)c1OC,7,?,nt,-7,nt,1.8µM*
CC1=NOC(=O)/C1=C\c1ccc(-c2cccc(Cl)c2)o1,-19,0%,?,-20,25µM*,?
SMILES,CtBP-E1A blk,HP1b binding inh,BAZ2B inh,Six1-Eya2 blk,G9a block,JMJD2A Tudor inh
CCNc1nc(NC(C)C)nc(NC(C)(C)C)n1,2,24%,-8%,1,nt,-1%
O=c1oc2ccccc2c2oc3cc(O)c(O)cc3c12,-12,?,40µM*,-30,nt,7.9µM*
COC(=O)c1cccc(-c2ccc(C(c3c(C)[nH][nH]c3=O)c3c(C)[nH][nH]c3=O)o2)c1,-9,?,40µM*,-4,2.2µM*,56µM*
CC(CCc1ccccc1)NC(=O)CN1CCN(c2ccc(O)cc2)CC1 (stereo not given),-8,89µM*,?,-5,7.9µM*,45µM*
CC(C)CCNC(=O)c1ccccc1SCC(=O)NC1CCCCCCC1,13,37%,-9%,-4,3%[12.7 µM],-2%
Cc1nn(-c2ccc(N3CCCC3)nn2)c(C)c1CCC(=O)Nc1ccc(F)cc1F,nt,38%,-20%,nt,13%[59 µM],-23%
Cc1cccc(NC(=S)NCC2CCCO2)c1 (stereo not given),-3,42%,-2%,-6,50µM*,-5%[11.4 µM]
CCCCCCSC1=C(C#N)C(c2ccc(C)o2)CC(=O)N1 (stereo not given),10,21%,?,-2,?,-20%
CCC(=O)N1CCc2cc(Br)cc(S(=O)(=O)CCC(=O)Nc3ccccc3C)c21,nt,16%,1%,nt,-6%[59 µM],-11%
CCN(CC)S(=O)(=O)c1ccc(NC(=O)c2c(C)oc3ncnc(N4CCCCC4)c23)cc1,nt,-17%,-2%[57.1 µM],nt,-3%[59 µM],-17%
CCOc1cc(C2CC(=O)NC3=C2C(=O)C(C(=O)OC)C(C)C3)cc(Br)c1O (stereo not given),-3,18%,-7%,-11,45µM*,-15%
CCCCn1c(SCC(=O)NC2CCS(=O)(=O)C2)nnc1-c1ccc(OC)cc1 (stereo not given),3,31%,0%,12,?,-4%
O=C(O)c1ccccc1C(=O)Nc1ccc(Br)c2cccnc12,7,49%,-20%,1,-37%[59 µM],-4%
O=c1oc2c(CN3CCOCC3)c(O)c(Cl)cc2c2c1CCCC2,-3,16%,11%,3,79µM*,-2%
O=C(CCCN1C(=O)/C(=C/c2cccc(Br)c2)SC1=S)N1CCOCC1,-8,?,-23%,-20,?,?
O=C(NCCc1ccccc1)c1ccncc1,nt,nt,-18%,nt,?,nt
COC[C@H]1CCCN1c1ccc2c(c1)O[C@H](COCc1ccccc1)CN([C@H](C)c1ccccc1)S2(=O)=O,-5,nt,nt,-10,nt,nt
CC(=O)c1cc(NC(=O)c2ccc(C)cc2)c(=O)oc1C,0,-23%,-19%,-8,18µM*,20µM*
CCOC(=O)C1CCCN(C2=C(NS(=O)(=O)c3ccc(Br)cc3)C(=O)c3ccccc3C2=O)C1 (stereo not given),nt,10µM*,8.9µM*,-71*,nt,10µM*
CCN(CC)c1c(C)nc2ccc(C(=O)N3CCN(C(=O)c4ccco4)CC3)cn12,19,nt,nt,15,nt,nt

# Screening data (PubChem)
